# Experimental data as given in PubChem BioAssay AID540255 (Broad Institute, 2011).
# Potency and affinity values are given separately. Inconclusive results are not listed. Entries that show only a call come without a potency. The source made the active and inactive calls. No rule for the calls is given here.
# Assay: H4 neuroglioma control reporter inhibition, dose response, counter-screen for prion reporter project, cell-based, plate reader, dry powder samples (AID 540255)
row,Compound,outcome
1,COc1ccc(N=CC2=C(O)c3ccccc3C2=O)c(OC)c1,inactive
2,Cc1cccc(C(=O)O/N=C(\N)c2ccccn2)c1,inactive
